Screening data deposited in PubChem by Broad Institute.
An excerpt weighted towards active compounds, which were near 2.6% of everything screened.
NFkB SMM: binders of human NF-kappa-B p105. calls only. actives 1.3% (n = 17,000). Small molecule microarray, anti-His fluorescence binding;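 active = spot fluorescence over background significantly raised, with a chance value under 7% in all four replicate spots of the compound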;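 note: probe protein is his-tagged human p50 processed subunit at 1 µg/ml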
mut p53 react: re-activators of the mutant p53 pathway | AID 624151 | actives 1.5% (n = 28,000) | SW480 PUMA-promoter luciferase, p53 mutant reactivation | activation, % at 9.98 µM; in the data active = activation above about 52%
STAT3 SMM: binds human STAT3 on microarray; Small molecule microarray, His-STAT3 binding, anti-His fluorescence; calls only; actives 0.2% (n = 17,000); AID 624138; P40763;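 active = compounds whose four printed spots each show fluorescence over background unusually high for their array block, chance value under 7%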
Target sequence (P40763 whole entry, looked up): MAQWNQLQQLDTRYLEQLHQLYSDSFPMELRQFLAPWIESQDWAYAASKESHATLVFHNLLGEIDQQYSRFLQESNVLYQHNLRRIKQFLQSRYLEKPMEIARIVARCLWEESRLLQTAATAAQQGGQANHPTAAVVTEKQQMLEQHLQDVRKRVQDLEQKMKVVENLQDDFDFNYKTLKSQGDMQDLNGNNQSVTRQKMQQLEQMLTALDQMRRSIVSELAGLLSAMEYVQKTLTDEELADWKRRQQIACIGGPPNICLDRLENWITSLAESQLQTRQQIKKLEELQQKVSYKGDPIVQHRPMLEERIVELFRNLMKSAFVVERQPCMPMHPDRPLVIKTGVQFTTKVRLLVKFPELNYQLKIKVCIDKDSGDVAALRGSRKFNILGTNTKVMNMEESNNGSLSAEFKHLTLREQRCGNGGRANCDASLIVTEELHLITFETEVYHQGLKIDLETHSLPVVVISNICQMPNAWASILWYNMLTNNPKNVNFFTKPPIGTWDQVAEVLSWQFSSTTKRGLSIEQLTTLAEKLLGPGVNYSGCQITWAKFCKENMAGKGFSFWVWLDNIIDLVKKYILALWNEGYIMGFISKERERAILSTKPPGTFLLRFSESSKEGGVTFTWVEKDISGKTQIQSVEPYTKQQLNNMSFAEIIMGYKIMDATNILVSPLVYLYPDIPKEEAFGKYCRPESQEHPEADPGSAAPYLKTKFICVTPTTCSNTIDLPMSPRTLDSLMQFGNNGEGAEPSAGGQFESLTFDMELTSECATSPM
p53 mut binder: mutant p53 (human) binding | AID 624136 | calls only | actives 0.4% (n = 17,000) | small molecule microarray binding, anti-GST fluorescence;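 active = compounds whose four printed spots each glow above background more than chance allows, each with a p-value under 7%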
Myc binder: binds human c-Myc on microarray; P01106; calls only; actives 1.5% (n = 17,000); AID 624141; small molecule microarray, His-c-Myc binding, anti-His fluorescence;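 active = spot fluorescence over background with P-value below 7% in all four replicate spots, showing protein binding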
Numbers stand for hits; i = inactive; nt = no result shown; + = active, no number.

SMILES	NFkB SMM	mut p53 react	STAT3 SMM	p53 mut binder	Myc binder
O=C(COc1ccccc1[N+](=O)[O-])Nc1cc(-c2nc3ccccc3s2)c(Cl)cc1Cl	nt	i	nt	nt	nt
Cc1ccc(NC(=O)COc2ccc(Cl)cc2Cl)c([N+](=O)[O-])c1	nt	i	nt	nt	nt
Cc1noc(C)c1S(=O)(=O)N(C)C[C@@H]1OCCCC[C@@H](C)Oc2ccc(N(C)C)cc2C(=O)N([C@H](C)CO)C[C@H]1C	+	i	i	i	+
COc1cccc(OCCCCSc2ncccn2)c1	nt	i	nt	nt	nt
COc1ccc2c(c1)c(=O)oc1c(C)c(OCC(=O)NCC3CCCO3)ccc12 (stereo not drawn)	i	52	i	i	i
C[C@@H]1CCCCO[C@H](CN(C)C(=O)CCC(F)(F)F)[C@H](C)CN([C@@H](C)CO)C(=O)c2cc(NC(=O)c3ccncc3)ccc2O1	+	i	i	i	i
O=C(COc1ccc(Cl)cc1CO)Nc1ccc(F)cc1	i	69	i	i	i
Cc1ccc(-c2cc(C(=O)NCc3cccnc3)no2)cc1	nt	91	nt	nt	nt
Cc1cc2ccccc2n2c(SCC(=O)NCc3ccco3)nnc12	i	i	i	i	i
O=C1c2ccccc2C(=O)N1CC1CCN(Cc2cccc(OCCO)c2)CC1	i	nt	i	i	+
O=C(CCCN1C(=O)c2cccc3cccc(c23)C1=O)N1CCN(c2ncccn2)CC1	nt	i	nt	nt	nt
Cc1c(CCC(=O)O)c(=O)oc2cc(OCC(=O)O)ccc12	nt	i	nt	nt	nt
Cc1cc2nc3c(=O)[nH]c(=O)nc-3n(C)c2cc1C=O	i	i	i	i	+
COC(=O)C(C(CO)Cc1ccc(O)c(OC)c1)C(O)c1ccc(O)c(OC)c1 (stereo not drawn)	i	i	i	i	i
COc1cc(/C=C/c2ccc(OC)cc2OC)cc(OC)c1	i	121	i	i	i
O=C(COc1ccc(Br)cc1CO)Nc1ccccc1	i	127	i	i	i
COC(=O)CSc1nnc(-c2sc3ccccc3c2Cl)n1-c1ccc(OC)cc1	nt	i	nt	nt	nt
O=C(NCCC(c1ccc(F)cc1)c1ccco1)c1cccs1 (stereo not drawn)	nt	50	nt	nt	nt
CCOc1ccc(C)cc1S(=O)(=O)n1nnc2ccccc21	+	i	i	i	+
Cc1ccc(NC(=O)COc2ccccc2Cl)c([N+](=O)[O-])c1	nt	60	nt	nt	nt
Cc1ccc2oc(-c3ccc(Cl)c(NC(=O)COc4ccc(C)c(C)c4)c3)nc2c1	nt	i	nt	nt	nt
Cc1cc(Nc2ccccc2NC(=O)c2ccc([N+](=O)[O-])cc2)n(-c2ccccc2)n1	i	i	i	i	i
C=CCNc1nc(N)c(C(=O)Nc2cc(C)on2)s1	i	70	i	i	i
Cc1cccc(OCC(=O)Nc2ccc3c(c2)nc(CN2CCCCC2)n3C)c1	nt	i	nt	nt	nt
COc1ccc(NC(=O)COc2ccccc2[N+](=O)[O-])cc1Cl	nt	135	nt	nt	nt
SMILES	NFkB SMM	mut p53 react	STAT3 SMM	p53 mut binder	Myc binder
COC(=O)COc1cccc(NC(=O)c2cccs2)c1	nt	i	nt	nt	nt
CCCn1cnc2cc(NCc3ccccn3)ccc21	i	78	i	i	i
CCc1c(O)nc(SC(C)C(=O)Nc2ccc(Cl)cc2)[nH]c1=O (stereo not drawn)	nt	i	nt	nt	nt
COc1ccc(CN(C)C[C@H]2Oc3c(NC(=O)Nc4ccc5c(c4)OCO5)cccc3C(=O)N([C@H](C)CO)C[C@@H]2C)cc1	i	61	i	i	i
O=C(COc1ccc(CO)cc1)Nc1ccccc1	i	66	i	i	i
Cc1ccc2oc(-c3cccc(NC(=O)COc4ccccc4C)c3C)nc2c1	nt	i	nt	nt	nt
CC(=O)Nc1ccc(-c2nnc(SCC(=O)Nc3cc(Cl)cc(Cl)c3)n2C)cc1	nt	i	nt	nt	nt
COCCCNC(=O)c1cc(-c2ccccc2)nc2c(C)cc(C)cc12	i	i	i	i	i
O=C(COc1ccccc1CO)Nc1ccccc1	i	77	i	i	i
O=C(c1cc2cc(Br)ccc2oc1=O)N1CCN(CCN2C(=O)c3cccc4cccc(c34)C2=O)CC1	nt	65	nt	nt	nt
CN1CCN(C(=O)c2nc3ccc(Cl)cc3[nH]2)CC1	i	57	i	i	i
COc1ccccc1NC(=O)CNS(=O)(=O)c1ccc(C(C)(C)C)cc1	nt	i	nt	nt	nt
Cc1noc(C)c1S(=O)(=O)N(C)C[C@@H]1OCCCC[C@@H](C)Oc2ccc(N(C)C)cc2C(=O)N([C@@H](C)CO)C[C@H]1C	i	i	i	i	i
O=C(/C=C/CCc1ccccc1)CCc1ccccc1	i	i	i	i	i
CC1Oc2c3c(c4c(-c5ccccc5)cc(=O)oc4c2C(=O)C1C)OC(C)(C)C=C3 (stereo not drawn)	+	i	i	i	i
Cn1nnnc1SCC(=O)Nc1ccc(I)cc1	nt	78	nt	nt	nt
COc1ccc(-c2cc(=O)c3c(OC)c(OC)c(OC)c(OC)c3o2)cc1	i	i	i	i	i
O=[N+]([O-])c1nn(-c2ccc(Cl)cc2)n(O)c1=NCc1ccccn1	nt	i	nt	nt	nt
O=C(COc1ccc(S(=O)(=O)NC2CCCCC2)cc1Cl)N1CCOCC1	nt	i	nt	nt	nt
NS(=O)(=O)c1ccc(NC(=S)NCc2cccnc2)cc1	nt	i	nt	nt	nt
O=[N+]([O-])c1nn(-c2ccc(Cl)cc2)n(O)c1=NCC1CCCO1 (stereo not drawn)	nt	i	nt	nt	nt
CCc1cc2c(SCC(=O)c3ccc(C)cc3)ncnc2s1	nt	65	nt	nt	nt
NC(=O)CN1CCN(CCN2C(=O)c3cccc4cccc(c34)C2=O)CC1	i	75	i	i	i
CC(C)(C(=O)Oc1ccccc1)S(=O)(=O)c1ccc(C(F)(F)F)cn1	nt	i	nt	nt	nt
OCc1c[nH]c2ccccc12	nt	i	nt	nt	nt
SMILES	NFkB SMM	mut p53 react	STAT3 SMM	p53 mut binder	Myc binder
O=C(NCCc1c[nH]c2ccccc12)Nc1cccc2ccccc12	nt	i	nt	nt	nt
Cc1ccc(C)c(C(Nc2ccccn2)c2cc(Cl)c3cccnc3c2O)c1 (stereo not drawn)	nt	i	nt	nt	nt
NC(=O)c1c(NC(=O)COc2ccc3ccccc3c2)sc2c1CCCCCC2	nt	i	nt	nt	nt
Cc1ccc(-c2cc(C(=O)NCCCN3CCOCC3)no2)cc1	nt	i	nt	nt	nt
Cc1cc2nc(-c3ccc(C)c(NC(=O)COc4ccc([N+](=O)[O-])cc4)c3)oc2cc1C	nt	66	nt	nt	nt
Cc1ccc([N+](=O)[O-])cc1S(=O)(=O)NCc1cccnc1	nt	i	nt	nt	nt
C[C@H](CO)N1C[C@H](C)[C@@H](CN(C)S(=O)(=O)c2ccccc2)OCCCC[C@H](C)Oc2ccc(N(C)C)cc2C1=O	i	i	i	+	i
CCOc1ccccc1CNCc1ccccn1	i	i	i	i	i
COc1cc2nc(SCC(N)=O)n3nc(CCn4c(C)nc5ccccc54)nc3c2cc1OC	nt	i	nt	nt	nt
COc1cc(SC)ccc1-c1nc2ccncc2[nH]1	i	59	i	i	i
Cc1cc(S(=O)(=O)NC2CCCCC2)ccc1OCC(=O)O	i	i	i	i	+
Cc1ccn2cc(-c3cccc(NS(=O)(=O)c4cc([N+](=O)[O-])ccc4C)c3)nc2c1	nt	111	nt	nt	nt
O=C(COc1ccc2ccccc2c1Br)NCc1ccco1	i	85	i	i	i
